Data taken from PubChem BioAssay AID1875 (Broad Institute, 2009).
About 65 (0.02%) of roughly 300,000 compounds were called active. This is one part of a sample in which actives are shown more often than they occur.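 How the source made its calls: active means lowest replicate activity score at least 50, where 100 means six control SD above control mean; inconclusive means lowest score under 50 but half or more replicates reach 50; inactive means the rest.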

Assay: polyadenylation inhibitors in yeast reporter cells, primary screen, luminescence, S. cerevisiae (AID 1875);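 further: yeast exposed to compound for 9 h at 30 °C; higher score means more reporter readthrough which indicates perturbed polyadenylation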
Conditions: S. cerevisiae SKY197-pL101 polyadenylation reporter, beta-gal luminescence; at 12 µM; active compounds read high; efflux-impaired pdr1/pdr3 knockout yeast; score 100 = 6 SD above DMSO

Activity score, inactive:
CC(C)(C)c1ccccc1NC(=O)CN1C(=O)NC2(CCCC2)C1=O 9.67%, COc1ccc(-n2c(O)c(C=NCC(c3ccco3)N3CCCC3)c3ccccc3c2=O)cc1OC (stereo not given) 6.18%, O=C(NC(Cc1ccccc1)C(=O)N1CCCC(C(F)(F)F)C1)c1ccccc1 (stereo not given) 5.98%, COc1ccc(NC(=O)C/C(C)=N/NC(=O)c2cnccn2)cc1Cl 4.46%, O=C(NC1CC1)C(Cc1ccccc1)NS(=O)(=O)c1ccccc1F (stereo not given) 2.29%, COc1ccc(CNC(=O)c2ccc(Br)s2)cc1OC 6.38%, O=C(NCc1ccccc1Cl)NC(=O)c1csc([N+](=O)[O-])c1 8.38%, Cc1ccccc1N1C(=O)C(Oc2ccc(Cl)cc2)C1CNCC1CCCO1 (stereo not given) -13.7%, COc1ccccc1C(=O)NNC(=O)CCN1C(=O)/C(=C\c2ccccc2)SC1=S -4.37%, O=[N+]([O-])c1cc(C(F)(F)F)ccc1NCCc1ccncc1 -17.4%, FC(F)(F)c1cc(C(F)(F)F)c2ccc(N3CCN(c4ccccc4)CC3)nc2n1 -28.1%, O=C(NCCc1ccccc1)C1CCC(Cn2c(=O)c3ccccc3n(Cc3cccnc3)c2=O)CC1 (stereo not given) -5.99%, Cc1ccc(N(Cc2cc(=O)[nH]c3ccccc23)C(=O)CCl)cc1 29.9%, NC(=O)c1oc2ccccc2c1NC(=O)CS(=O)(=O)c1ccccc1 13.3%, COc1ccc(N2CCN(CCNC(=O)Nc3cc(Cl)ccc3Cl)CC2)cc1 -1.83%, Cc1ccn2c(=O)nc(SCC(=O)NCc3ccc4c(c3)OCO4)nc2c1 17.3%, O=C(NCc1ccccc1)C(c1cccnc1)N(C(=O)c1csnn1)c1ccc(F)cc1 (stereo not given) 5.05%, COc1ccc(C2/C=C\CN(S(=O)(=O)c3cccs3)CC(=O)N2Cc2ccc(F)cc2)cc1 (stereo not given) 1.94%, COc1cccc(COC(=O)C2CCN(S(=O)(=O)c3ccc(Cl)cc3)CC2)c1OC 10.3%, O=C(c1snnc1-c1ccccc1)N1CCOCC1 18.7%, CC(C)CCNC(=O)c1cccnc1Sc1ccccc1 -10.2%, O=C(CSc1ccccn1)Nc1nc2c(ccc3ccccc32)s1 -14.3%, COc1ccc([N+](=O)[O-])cc1N(CC(O)CN(CC(C)C)CC(C)C)S(=O)(=O)c1ccc(C)cc1 (stereo not given) 12.6%, CN(CCOc1ccccc1)Cc1nc2cc(Cl)ccc2c(=O)[nH]1 6.63%, CC1CCN(CCCn2c(SCC(=O)NC3CCCC3)nc3ccccc3c2=O)CC1 -3.59%
